Source: PubChem
This excerpt belongs to a sample that is enriched for hits.
CD40 NFkB inh = CD40 pathway inhibition in BL2 cells; BL2 NF-kB luciferase reporter, CD40L-induced, 4 h; inhibition, % at 10 µM; 83,000 tested, 0.94% active; AID 1053188;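 active = mean inhibition of at least 50% with a set share of replicates also reaching that level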;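 note: 0% = neutral control wells and 100% = IKK inhibitor VII at 50 µM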
* marks the source's active call; other numbers are inactive results; [ ] = dose if it differs, or a comment.

SMILES	CD40 NFkB inh
Cc1onc(-c2ccccc2)c1C(=O)OCC(=O)c1ccc[nH]1	-6.1
C[C@H]1CN([C@@H](C)CO)C(=O)c2c(c3ccccc3n2C)-c2ccccc2CO[C@@H]1CN(C)C(=O)c1cc(Cl)cc(Cl)c1	39.9[25 µM]
C[C@@H]1CN([C@H](C)CO)C(=O)c2ccccc2-c2ccccc2CO[C@@H]1CN(C)S(=O)(=O)c1ccc(F)cc1	-5.7
COc1ccccc1NC(=O)N1[C@@H]2CNC[C@H]1C2c1ccc(-c2ccccc2OC)cc1 (some centres undefined)	-82.6
C[C@H](CO)N1C[C@H](C)[C@@H](CN(C)C(=O)Nc2cccc(Cl)c2Cl)OCc2ccccc2-c2c(n(C)c3ccccc23)C1=O	34.4[25 µM]
Cc1ccc(NC(=O)CNC(=O)c2cccc(Cl)c2)nc1	65.7*
CCCC(=O)Nc1ccc2c(c1)OC[C@H](C)NC[C@H](C)[C@@H](OC)CN(C)C2=O	-1.3[25 µM]
Cc1ccc(S(=O)(=O)c2c(C)cc(C)nc2N2CCCCC2)cc1	12.8
Cc1cccc2sc(N(CCN3CCOCC3)C(=O)CCS(=O)(=O)c3ccccc3)nc12	1.5
C[C@@H]1CN([C@@H](C)CO)C(=O)Cc2cc(NS(=O)(=O)c3ccc(F)cc3)ccc2O[C@H]1CN(C)Cc1ccncc1	6.9[25 µM]
CN(C)/C=N/c1ncc(C(=O)c2ccc3ccccc3c2)s1	-44.8
CC(C)OC(=O)N(C)C[C@H]1OCc2ccccc2-c2c(n(C)c3ccccc23)C(=O)N([C@H](C)CO)C[C@H]1C	9.0
C[C@@H]1CN([C@H](C)CO)C(=O)c2cccc(NS(=O)(=O)c3ccc(Cl)cc3)c2O[C@H]1CN(C)Cc1ccc(C(=O)Nc2ccccc2N)cc1	-37.0[25 µM]
N#C[C@@H]1[C@H](c2ccccc2-c2cccc(F)c2)[C@H](CO)N1C(=O)C1CCCC1	0.7
O=C(COC(=O)c1ccccc1[N+](=O)[O-])Nc1cccnc1Cl	-35.3
C/C=C/c1ccc([C@H]2[C@@H](CO)N(S(C)(=O)=O)[C@H]2CNC(C)C)cc1	3.3[25 µM]
C[C@H](CO)N1C[C@H](C)[C@H](CN(C)C(=O)c2cc(-c3ccccc3)on2)OCc2cn(nn2)CCCC1=O	-14.7[25 µM]
COc1ccc(NC(=O)Nc2ccc3c(c2)C(=O)N([C@H](C)CO)C[C@@H](C)[C@@H](CN(C)Cc2ccc(C(F)(F)F)cc2)OCCCC[C@@H](C)O3)cc1	5.3
COc1cccc(S(=O)(=O)N2CC[C@@H]3[C@H](CO)Nc4ccc(-c5ccc(C#N)cc5)cc4[C@@H]32)c1	3.1[25 µM]
Cc1ccc(S(=O)(=O)CCC(=O)NCCC2=CCCCC2)cc1	47.8*
O=c1onc(-c2ccccc2)c2ccccc12	-11.6
O=C(C[C@H]1C[C@H]2c3cc(NC(=O)CC4CC4)ccc3O[C@H]2[C@H](CO)O1)NCC1CC1	5.6[25 µM]
COc1cccc(S(=O)(=O)Nc2ccc3c(c2)[C@H]2C[C@@H](CC(=O)NCc4ccccc4F)O[C@@H](CO)[C@H]2O3)c1	6.4[25 µM]
CN1C(=O)c2cc(NC(=O)Nc3ccccc3F)ccc2OC[C@H]2O[C@@H](CC(=O)NCCc3ccncc3)CC[C@H]21	-11.5[25 µM]
FC(F)(F)c1cnc(-c2cnc3c(-c4ccc(Cl)cc4)cnn3c2)c(Cl)c1	0.3
SMILES	CD40 NFkB inh
C[C@H]1CN([C@@H](C)CO)S(=O)(=O)c2ccc(C#CCN(C)C)cc2O[C@@H]1CN(C)C(=O)CN(C)C	-2.2[25 µM]
COc1ccc2c3c(n(C)c2c1)[C@H](CO)N(C(=O)Nc1ccc(F)cc1)CC31CCN(C(=O)Nc2ccc(F)cc2F)CC1	67.7*[25 µM]
COc1ccc(S(=O)(=O)N(C)C[C@@H]2OCCCC[C@H](C)Oc3ccc(NC(=O)Nc4ccc(C(F)(F)F)cc4)cc3C(=O)N([C@@H](C)CO)C[C@@H]2C)cc1	-6.3
CC(C)NC(=O)N1CC(=O)N2[C@H](CO)[C@@H](c3ccc(/C=C/c4ccccc4)cc3)[C@H]2C1	52.9*[25 µM]
CCCCCCN1Cc2ccccc2C1	-15.8
CCCC(=O)N1CCC2(CC1)CN(C(=O)C1CCC1)[C@@H](CO)c1[nH]c3cc(OC)ccc3c12	-7.2[25 µM]
CCCNC(=O)N1[C@H](CO)[C@H](c2ccccc2-c2cccc(OC)c2)[C@@H]1C#N	36.0[25 µM]
CCCCCCCCCCCCCCCC[n+]1ccccc1	98.6*
COc1ccc2sc(N(CCCN(C)C)C(=O)c3ccc(C(=O)c4ccccc4)cc3)nc2c1	9.0
CC1CC(C)(C)Nc2ccc(OC(=O)c3ccco3)cc21 (centres undefined)	67.5*
Cc1cccc(S(=O)(=O)N(C)C[C@@H]2OCc3ccccc3-c3c(n(C)c4ccccc34)C(=O)N([C@@H](C)CO)C[C@@H]2C)c1	12.8
CO[C@H]1CN(C)C(=O)c2cc(NS(C)(=O)=O)ccc2OC[C@H](C)N(Cc2cncnc2)C[C@@H]1C	1.7[25 µM]
COc1cccc(CN2[C@@H]3CNC[C@H]2C3c2ccc(-c3ccc(C)cc3)cc2)c1 (some centres undefined)	0.9
CC(C)NC(=O)N1[C@H](CO)[C@@H]2c3ccccc3N(C(=O)C3CCC3)C[C@@H]21	-1.9
COc1ccc(C=C(C(C)=O)C(=O)c2ccccc2)cc1	2.9
CC=Cc1ccc2n(c1=O)C[C@H]1[C@H](CO)[C@@H](C(=O)NC3CCC3)[C@@H]2N1C(=O)c1ccccn1 (mixture of isomers)	3.7[25 µM]
CC(C)NC(=O)N1[C@H](C#N)[C@@H](c2ccc(C#CC3CCCC3)cc2)[C@@H]1CO	-6.8
O=C(CCN1CCCCC1)c1ccc2c(c1)OCCO2	0.3
N#C[C@@H]1[C@H](c2ccc(C#CC3CCCC3)cc2)[C@@H](CO)N1C(=O)c1cccc(F)c1	65.6*
N#C[C@H]1[C@H](c2ccc(C#Cc3ccccc3F)cc2)[C@@H](CO)N1C(=O)c1cccnc1	70.5*[25 µM]
